Bioassay records: PubChem BioAssay, several laboratories
MCL1-BIM inh – MCL1-BIM-BH3 interaction inhibition (human) | GST-MCL1 / FITC-Bim-BH3 fluorescence polarization | AID 2057 | 320,000 tested, 0.68% active | inhibition, % at 10.9 µM;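 active means inhibition above the mean inhibition of all tested compounds plus 3 SD, set per campaign, cut at about 40% in these data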;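 further: 0% = DMSO wells and 100% = unlabeled Bim-BH3 peptide control; higher means more loss of mP so more displacement of Bim peptide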
Target sequence (Q07820 whole entry, looked up): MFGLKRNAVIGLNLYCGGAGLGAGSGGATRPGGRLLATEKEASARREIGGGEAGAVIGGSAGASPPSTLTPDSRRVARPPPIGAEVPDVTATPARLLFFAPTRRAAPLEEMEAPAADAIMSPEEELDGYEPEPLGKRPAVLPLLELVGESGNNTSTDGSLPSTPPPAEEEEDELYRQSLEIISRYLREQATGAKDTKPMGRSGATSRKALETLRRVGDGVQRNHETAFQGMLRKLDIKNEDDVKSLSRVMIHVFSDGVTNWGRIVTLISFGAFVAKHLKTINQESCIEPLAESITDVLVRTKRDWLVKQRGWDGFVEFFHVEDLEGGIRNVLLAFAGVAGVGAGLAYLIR
Mcl-1 Bim block – human Bim-Mcl-1 interaction inhibition; inhibition, % at 10 µM; Bead-based flow cytometry, Bim peptide-Mcl-1 binding; 190,000 tested, 0.1% active; Q07820; in the data active means inhibition above about 40%;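 further: 0% = no compound tracer wells and 100% = peptide blocker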
Mcl1-Bid inh – disrupts binding of human Mcl-1 to Bid peptide; inhibition, % at 21.7 µM; 220,000 tested, 0.97% active; TR-FRET Mcl-1/Bid-Dy647 peptide binding, 1536-well; Q07820; AID 1021;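 active means compounds that cut the binding signal by more than half at the single screening dose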;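 further: His-tagged Mcl-1 with europium anti-His antibody binding Bid BH3 peptide; 0% = Mcl-1 plus peptide wells and 100% = peptide-only wells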
Mcl1 Noxa PPI – Mcl-1/Noxa interaction inhibition. 220,000 tested, 1.5% active. TR-FRET Mcl-1/Noxa peptide binding, 2 h. inhibition, % at 21.7 µM;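 active means compounds that cut the protein-peptide binding signal by more than 50% relative to plate controls in a single-dose test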;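 further: His-tagged Mcl-1 with rhodamine Noxa BH3 peptide and terbium anti-His antibody; 0% = Mcl-1 plus Noxa peptide wells and 100% = peptide-only wells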
Bcl-xL primary – Bcl-xL (human) inhibition | Q07817 | GST-Bcl-xL / FITC-Bim BH3 peptide fluorescence polarization | inhibition, % at 10.9 µM | 320,000 tested, 0.7% active | AID 2129;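 active means inhibition above the mean of all tested compounds plus 3 SD, cutoff set per campaign, cut at about 30% in these data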;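 further: 0% = DMSO wells and 100% = unlabeled Bim-BH3 peptide competitor; inhibitors lower millipolarization by displacing the labeled peptide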
Target sequence (Q07817 whole entry, looked up): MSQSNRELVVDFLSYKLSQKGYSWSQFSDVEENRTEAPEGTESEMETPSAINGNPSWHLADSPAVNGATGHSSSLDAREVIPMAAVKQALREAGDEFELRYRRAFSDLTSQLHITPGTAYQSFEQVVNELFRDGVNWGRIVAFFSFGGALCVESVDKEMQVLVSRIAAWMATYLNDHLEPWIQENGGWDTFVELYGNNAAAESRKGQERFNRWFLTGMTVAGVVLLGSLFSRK
GLD-1 RNA inh – GLD-1-TGE RNA interaction inhibition (C. elegans); purified GLD-1 + fluorescein TGE RNA, fluorescence polarization; inhibition, % at 5.96 µM; 320,000 tested, 0.44% active;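 active means percent inhibition above a per-plate cutoff, the plate mean of test compounds plus 3 SD, cut at about 30% in these data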;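 further: 0% = DMSO wells with GLD-1 and probe and 100% = wells lacking GLD-1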
Starred values were filed as active, the others as inactive; x = no result shown; + = active, no number. An excerpt weighted towards active compounds, which were near 2.3% of everything screened.

SMILES	MCL1-BIM inh	Mcl-1 Bim block	Mcl1-Bid inh	Mcl1 Noxa PPI	Bcl-xL primary	GLD-1 RNA inh
O=C(Nc1nc(-c2ccccn2)cs1)c1ccc([N+](=O)[O-])o1	34	x	-16	90*	28	5
Cc1ccc(CNC(=O)c2cccc3c2C(=O)c2ccc(N4CCCCC4)cc2S3(=O)=O)cc1	-87	x	x	x	-27	71*
Cc1ccc(C)c(NC(=O)COC(=O)c2cc3ccccc3oc2=O)c1	9	x	x	x	5	0
CCCN(CCC)CCNC(=O)C1CC(=O)N(c2ccc(OC)cc2)C1c1ccc(OC)cc1 (centres undefined)	3	0	60*	10	10	1
COc1ccccc1C(=O)N=Nc1c(O)[nH]c2ccc([N+](=O)[O-])cc12	x	26	-10	78*	x	x
COCCCN(C(=O)Cc1csc(-c2cccc(Cl)c2)n1)c1c(N)n(Cc2ccccc2)c(=O)[nH]c1=O	9	x	x	x	2	-3
Cc1ccc2[nH]c(C(=O)N3CCN(c4cccc(Cl)c4)CC3)cc2c1	6	x	x	x	1	-3
O=C(c1ccc2ccccc2c1)N1CCN(c2ccc(O)cc2)CC1	15	5	-41	53*	12	-1
CCOC(=O)CSc1n[nH]c(-c2cccnc2)n1	-3	0	-6	53*	0	-1
O=c1c(-c2cnn(-c3ccccc3)c2)coc2cc(O)ccc12	3	-6	4	57*	3	11
COc1ccc(C2(c3ccc(OC)cc3)NC(=O)N(CC(=O)NC3CCS(=O)(=O)C3)C2=O)cc1 (centres undefined)	x	x	x	x	x	2
O=C(N/C(=C\c1ccc(Br)cc1)C(=O)N1CCOCC1)c1ccco1	4	x	x	x	-2	10
Cc1cc(NC(=O)CCN2C(=O)/C(=C\c3ccccc3)SC2=S)no1	3	x	-5	71*	2	-2
COc1cc(NC(=O)Cn2cnc3c(OCc4ccccc4)ncnc32)cc(OC)c1OC	x	x	x	x	x	-1
O=C(Cc1ccccc1)Nc1ncnc2c1C(c1ccccc1)c1c(ccc3ccccc13)O2 (centres undefined)	x	x	x	x	x	-3
O=C(NCCc1csc(-c2cccnc2)n1)c1cccs1	5	-2	86*	15	4	-7
COc1cc(C=O)ccc1OCC(=O)Nc1ccc2c(c1)OCO2	5	x	x	x	1	-4
Cc1cccc(N2CCN(C(=S)Nc3ccc4nc(N5CCN(C)CC5)cc(C)c4c3)CC2)c1C	x	-2	85*	48	x	x
Cc1ccc2[nH]c3c(c2c1)CN(C(=O)CN1c2ccc(F)cc2CCC1C)CC3 (centres undefined)	-13	2	-32	11	-3	3
Cc1nc(NC(=O)COC(=O)CCc2ccccc2)c(Cl)cc1Cl	x	x	x	x	x	4
CC1CCN(CCCNC(=O)Cn2ncc3c([nH]c4ccccc43)c2=O)CC1	-8	x	x	x	1	-1
O=C(Nc1nc(-c2ccco2)c(-c2ccco2)s1)C1CC(=O)N(c2ccc3c(c2)OCCO3)C1 (centres undefined)	12	5	19	75*	8	-1
C#CCOCCOCCOCCNc1nc(N2CCN(C(=O)[C@H](CCC(=O)O)n3cc(C(N)CC(C)C)nn3)CC2)nc(N2CCN(C(=O)[C@H](Cc3ccc(O)cc3)n3cc(C(N)CC(C)C)nn3)CC2)n1 (some centres undefined)	11	0	59*	32	5	-1
CC1CCCC(NC(=O)COC(=O)COc2ccc(Br)cc2)C1C (centres undefined)	x	x	x	x	x	1
NC(=S)n1[nH]c(-c2ccc([N+](=O)[O-])cc2)c(N=Nc2ccc(O)cc2)c1=O	9	-1	65*	73*	10	-3
SMILES	MCL1-BIM inh	Mcl-1 Bim block	Mcl1-Bid inh	Mcl1 Noxa PPI	Bcl-xL primary	GLD-1 RNA inh
N#C/C(=C\c1ccccc1)C(=O)Nc1ccccn1	-3	x	x	x	-1	4
Cc1ccc(S(=O)(=O)CCC(=O)OCC(=O)Nc2ncc(Cl)cc2Cl)cc1	17	-1	87*	8	19	15
COC(=O)c1ccc(N2C(=O)CC(Sc3n[nH]c(C)n3)C2=O)cc1 (centres undefined)	-1	0	-17	53*	-1	6
Cc1cc(/C=C(/C#N)c2nc3ccccc3[nH]2)c(C)n1-c1cccc([N+](=O)[O-])c1	4	1	-71	13	10	4
CN(CCO)c1nc(N)c2c(N)nc3c(c2c1C#N)CC(=O)N3C1CCCC1	38	3	-23	46	26	-1
CCOc1ccc(NS(=O)(=O)c2ccc(C(=O)NNC(=O)c3ccccc3O)cc2)cc1	-2	x	x	x	-3	-5
O=C(O)Cc1sc(Nc2ccc(F)cc2)nc1-c1cccs1	4	-3	-3	53*	6	-13
Cc1ccc(-c2nnc(SCC(=O)Nc3sc(C)c(C)c3C#N)n2C)cc1	-7	-2	13	3	-9	-11
O=C(NCc1ccco1)Nc1ccc(Br)cc1	-1	-1	-8	6	0	3
O=S(=O)(Nc1nccs1)c1ccc(Nc2nnc(-c3ccccc3)c3ccccc23)cc1	-5	-5	16	68*	4	6
O=C(Nc1cc2c3c(c1)CC(=O)N3CCC2)c1ccc(Br)o1	10	x	x	x	1	7
O=C(Nc1cccc(S(=O)(=O)N2CCOCC2)c1)c1c2c(nc3ccccc13)CCC2	30	0	-51	74*	13	-1
Cc1ccc(NC(=O)CSC(C)c2nc3ccccc3c(=O)[nH]2)cc1 (centres undefined)	-20	x	x	x	-1	-9
CC(NC(=O)CN(C)Cc1ccc(Br)cc1)c1ccccc1 (centres undefined)	2	x	x	x	-2	3
Brc1ccccc1OCCCCn1cnc2ccccc21	2	-3	-4	8	3	7
CCN1CCN(CC(=O)c2c[nH]c3ccc(C)cc23)CC1	-4	59*	0	16	-3	9
CCOC(=O)C(C(C)=O)c1c(Br)c(O)c(O)c2c(C(=O)c3ccc(C)cc3)coc12 (centres undefined)	26	4	20	68*	16	3
N=C1S/C(=C\c2ccc(-c3cccc(Cl)c3)o2)C(=O)N1c1nccs1	1	0	91*	88*	8	-6
COc1ccc(N2CCN(C(=O)NCc3ccc(OC)c(OC)c3)CC2)cc1	-7	x	x	x	-3	8
COc1cc(OC)c(OC)cc1CN1CCCC(C(=O)N2CCCCC2)C1 (centres undefined)	-3	-2	53*	3	3	5
COc1cccc(OC)c1OCc1cc(C2C3CCCC=C3C(C#N)=C(N)C2(C#N)C#N)c(C)cc1C (centres undefined)	1	0	-26	1	11	20
Brc1ccc(C2=CC(c3cccs3)n3ncnc3N2)cc1 (centres undefined)	+	-5	-46	-18	168*	151*
CC(C)c1ccc(/C=C2\Oc3c(ccc(O)c3CN3CCN(C)CC3)C2=O)cc1	36	1	-24	4	41*	-6
